Screens from PubChem.
Compounds with a hit are over-represented: about 2.9% of the library has one in this group of screens.
proKLK7 act: activators of human kallikrein-7 zymogen. P49862. purified proKLK7, EDANS-DABCYL substrate fluorescence; 100% is mature enzyme control, 0% vehicle. activation, % at 7 µM. hit rate 0.9% among 370,000. AID 652039;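 active means activation above the mean of all tested compounds plus 3 SD, computed per campaign excluding outliers beyond control limits, cut at about 13% in these data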
ADAM17 inh: inhibitors of human ADAM17; inhibition, % at 6.95 µM; hit rate 0.83% among 370,000; AID 720648; recombinant ADAM17, EDANS/DABCYL FRET peptide cleavage; P78536;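 active means inhibition above the mean of compounds lying between control limits plus 3 SD, set per campaign, cut at about 8.5% in these data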
PLC-gamma1 inh: inhibitors of human phospholipase C gamma1. P19174. inhibition, % at 12.2 µM. hit rate 0.84% among 370,000. purified PLC-gamma1, fluorogenic substrate, fluorescence; in the data active means inhibition above about 9.5%
PLC-beta3 inh: blocks human PLC-beta3 enzyme activity; Q01970; inhibition, % at 12.2 µM; Purified PLC-beta3, fluorogenic substrate, fluorescence; hit rate 0.18% among 370,000; in the data active means inhibition above about 11%
ADAM10 inh: ADAM10 inhibition, QFRET primary screen. O14672. recombinant ADAM10, EDANS/DABCYL FRET peptide cleavage, 3 h. inhibition, % at 7 µM. hit rate 0.62% among 370,000;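 active means inhibition above a per-campaign cutoff equal to the mean of compounds falling between control-based bounds plus 3 SD, cut at about 20% in these data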
Target sequence (O14672 214-748 limits assumed): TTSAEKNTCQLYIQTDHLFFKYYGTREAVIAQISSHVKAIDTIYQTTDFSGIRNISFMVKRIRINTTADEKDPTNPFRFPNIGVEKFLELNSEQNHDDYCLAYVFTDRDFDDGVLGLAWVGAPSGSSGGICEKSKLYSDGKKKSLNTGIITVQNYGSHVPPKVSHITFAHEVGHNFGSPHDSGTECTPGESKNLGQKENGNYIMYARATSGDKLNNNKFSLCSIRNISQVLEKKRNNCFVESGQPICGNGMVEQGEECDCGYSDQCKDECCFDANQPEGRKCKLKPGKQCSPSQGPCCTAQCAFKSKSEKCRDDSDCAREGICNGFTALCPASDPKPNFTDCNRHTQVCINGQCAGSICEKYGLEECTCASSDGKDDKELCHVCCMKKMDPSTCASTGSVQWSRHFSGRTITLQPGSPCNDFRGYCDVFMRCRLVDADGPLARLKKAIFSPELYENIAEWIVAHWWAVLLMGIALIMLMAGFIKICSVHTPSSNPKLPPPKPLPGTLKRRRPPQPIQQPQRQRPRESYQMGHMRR
ADAM10 counter: ADAM10 inhibition, counter-screen for ADAM17 exosite hits. hit rate 47% among 2,900. shares compounds with ADAM17 inh. AID 743256. inhibition, % at 6.95 µM. recombinant ADAM10, EDANS/DABCYL FRET peptide cleavage, 3 h;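 active means mean inhibition over the triplicate runs exceeds the activity threshold set in the earlier primary screen, cut at about 20% in these data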
ADAM17 confirm: human ADAM17 inhibition, confirmation | shares compounds with ADAM17 inh | recombinant ADAM17, EDANS/DABCYL QFRET peptide cleavage | inhibition, % at 6.95 µM | hit rate 65% among 2,900;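 active means mean inhibition across replicates above the hit cutoff set in the primary screen, cut at about 8.5% in these data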
Numbers stand for hits.

How did Cn1cc(C(=O)N/N=C/c2cccs2)c2ccccc21 do in these assays?
proKLK7 act: inactive; ADAM17 inh: 8.9; PLC-gamma1 inh: inactive; PLC-beta3 inh: inactive; ADAM10 inh: inactive; ADAM10 counter: inactive; ADAM17 confirm: inactive

How did Cc1ccc(-c2nc3ncccn3c2NC(=O)Nc2ccc(OC(F)(F)F)cc2)cc1 do in these assays?
proKLK7 act: inactive; ADAM17 inh: inactive; PLC-gamma1 inh: inactive; PLC-beta3 inh: inactive; ADAM10 inh: inactive

How did O=C(COC(=O)CNS(=O)(=O)c1cccc(Br)c1)Nc1ccccc1Sc1ccccc1 do in these assays?
proKLK7 act: inactive; ADAM17 inh: 9.9; PLC-gamma1 inh: inactive; PLC-beta3 inh: inactive; ADAM10 inh: inactive; ADAM10 counter: 26.5; ADAM17 confirm: 14.5

Results for CNc1oc(-c2cccs2)nc1C#N ?
proKLK7 act: inactive; ADAM17 inh: inactive; PLC-gamma1 inh: inactive; PLC-beta3 inh: inactive; ADAM10 inh: inactive

What do the screens show for `CCN1C(=O)/C(=C/c2ccc(C)s2)NC1=S`?
proKLK7 act: inactive; ADAM17 inh: 10.2; PLC-gamma1 inh: inactive; PLC-beta3 inh: inactive; ADAM10 inh: inactive; ADAM10 counter: inactive; ADAM17 confirm: 11.6

How did Nc1nnc(SCc2ccc(Cl)cc2)s1 do in these assays?
proKLK7 act: inactive; ADAM17 inh: inactive; PLC-gamma1 inh: inactive; PLC-beta3 inh: inactive; ADAM10 inh: inactive

How did C[C@H](c1ccccc1)N1C[C@H](COCc2ccccc2)Oc2cc(N3CC[C@@H](O)C3)ccc2S1(=O)=O do in these assays?
proKLK7 act: inactive; ADAM17 inh: 9.8; PLC-gamma1 inh: inactive; PLC-beta3 inh: inactive; ADAM10 inh: inactive; ADAM10 counter: 28.8; ADAM17 confirm: 15.2

Results for Cc1cn(CCC(=O)Nc2ccccc2N2CCOCC2)c2ccccc12 ?
proKLK7 act: inactive; ADAM17 inh: 8.9; PLC-gamma1 inh: inactive; PLC-beta3 inh: inactive; ADAM10 inh: inactive; ADAM10 counter: 25; ADAM17 confirm: 12

How did CC1CCN(S(=O)(=O)c2ccc(NC(=O)CN3C(=O)NC(C)(c4ccccc4)C3=O)cc2)CC1 (stereo not drawn) do in these assays?
proKLK7 act: inactive; ADAM17 inh: inactive; PLC-gamma1 inh: inactive; PLC-beta3 inh: inactive; ADAM10 inh: inactive

Results for COP(=O)(O)C(COCCC(CC(C)C)NC(=O)OCc1ccccc1[N+](=O)[O-])NC(=O)OCc1ccccc1 (stereo not drawn) ?
ADAM17 inh: inactive; PLC-gamma1 inh: inactive; PLC-beta3 inh: inactive; ADAM10 inh: inactive

Results for CC(C)(C)c1ccc(NC(=O)COC(=O)c2ccc(NS(=O)(=O)c3ccc(F)c(F)c3)cc2)cc1 ?
proKLK7 act: inactive; ADAM17 inh: 9.6; PLC-gamma1 inh: inactive; PLC-beta3 inh: inactive; ADAM10 inh: inactive; ADAM10 counter: 42.2; ADAM17 confirm: 20.1

How did CCN(C[C@H]1N[C@@](C)(C(=O)OC)[C@H]2C(=O)N(Cc3ccccc3)C(=O)[C@@H]12)S(=O)(=O)c1ccc(F)cc1 do in these assays?
proKLK7 act: inactive; ADAM17 inh: inactive; PLC-gamma1 inh: inactive; PLC-beta3 inh: inactive; ADAM10 inh: inactive

Results for O=C(C1=C[C@@H](C2CCCCC2)C[C@@H](OCc2ccc(CO)cc2)O1)N1CCN(Cc2ccc3c(c2)OCO3)CC1 ?
proKLK7 act: inactive; ADAM17 inh: 10.3; PLC-gamma1 inh: inactive; PLC-beta3 inh: inactive; ADAM10 inh: inactive; ADAM10 counter: 27.0; ADAM17 confirm: 17.8

What do the screens show for `CCC(C)NC(=O)C1CCN(S(=O)(=O)c2ccc3c(c2)CC(C)N3C(C)=O)CC1` (stereo not drawn)?
proKLK7 act: inactive; ADAM17 inh: inactive; PLC-gamma1 inh: inactive; PLC-beta3 inh: inactive; ADAM10 inh: inactive

Results for COc1ccc([C@H]2CC(=O)C=C(c3ccc(F)cc3OCc3ccccc3)C2)cc1OC ?
proKLK7 act: inactive; ADAM17 inh: 9.8; PLC-gamma1 inh: inactive; PLC-beta3 inh: inactive; ADAM10 inh: inactive; ADAM10 counter: inactive; ADAM17 confirm: inactive

Results for O=C(CSc1nnc(NC(=O)c2cccc(F)c2)s1)NCc1ccco1 ?
proKLK7 act: inactive; ADAM17 inh: 8.6; PLC-gamma1 inh: inactive; PLC-beta3 inh: inactive; ADAM10 inh: inactive; ADAM10 counter: inactive; ADAM17 confirm: inactive

Results for COC(=O)[C@]12C[C@H](CC(=O)N3CCC(c4ccccc4)CC3)C(=O)N(CCc3ccc(OC)c(OC)c3)C1=C[C@H](C(C)C)O[C@@H]2C1CC1 ?
proKLK7 act: inactive; ADAM17 inh: inactive; PLC-gamma1 inh: inactive; PLC-beta3 inh: inactive; ADAM10 inh: inactive

How did CCOC(=O)C1=CCN(S(=O)(=O)c2ccc(Br)cc2)C1c1cccc(Br)c1 (stereo not drawn) do in these assays?
proKLK7 act: inactive; ADAM17 inh: inactive; PLC-gamma1 inh: inactive; PLC-beta3 inh: inactive; ADAM10 inh: inactive

Results for Cc1ccc(-c2nn3c(C)nnc3s2)cc1NC(=O)c1cccs1 ?
proKLK7 act: inactive; ADAM17 inh: 12; PLC-gamma1 inh: inactive; PLC-beta3 inh: inactive; ADAM10 inh: inactive; ADAM10 counter: inactive; ADAM17 confirm: inactive

What do the screens show for `COc1ccc(C(=O)CC(=O)c2ccc(OC)cc2)cc1`?
proKLK7 act: inactive; ADAM17 inh: inactive; PLC-gamma1 inh: inactive; PLC-beta3 inh: inactive; ADAM10 inh: inactive

How did Cc1cn([C@H]2C[C@H](O)[C@@H](CCC(=O)NCc3cccc4ccccc34)O2)c(=O)[nH]c1=O do in these assays?
proKLK7 act: inactive; ADAM17 inh: inactive; PLC-gamma1 inh: inactive; PLC-beta3 inh: inactive; ADAM10 inh: inactive

Results for O=C(CCN1C(=O)C2C3C=CC(C3)C2C1=O)NCCc1ccccc1Cl (stereo not drawn) ?
proKLK7 act: inactive; ADAM17 inh: inactive; PLC-gamma1 inh: inactive; PLC-beta3 inh: inactive; ADAM10 inh: inactive

Results for C[C@H]1[C@@H](NS(=O)(=O)c2ccccc2[N+](=O)[O-])CC[C@@]23CCCN2C(=O)CCC[C@@H]13 ?
ADAM17 inh: inactive; PLC-gamma1 inh: inactive; PLC-beta3 inh: inactive; ADAM10 inh: inactive

Results for Cc1ccc(N(C)C(=O)CCS(=O)(=O)c2ccc3c(c2)oc(=O)n3C)cc1 ?
proKLK7 act: inactive; ADAM17 inh: inactive; PLC-gamma1 inh: inactive; PLC-beta3 inh: inactive; ADAM10 inh: inactive

What do the screens show for `COc1cc(/C=C2\SC(=S)N(NC(=O)c3ccccc3OC)C2=O)ccc1O`?
proKLK7 act: inactive; ADAM17 inh: 11; PLC-gamma1 inh: inactive; PLC-beta3 inh: inactive; ADAM10 inh: inactive; ADAM10 counter: 23; ADAM17 confirm: 11

What do the screens show for `CCc1ccc(C(O)c2ncc(-c3cccc(C(F)(F)F)c3)[nH]2)cc1` (stereo not drawn)?
proKLK7 act: inactive; ADAM17 inh: 10.7; PLC-gamma1 inh: inactive; PLC-beta3 inh: inactive; ADAM10 inh: inactive; ADAM10 counter: 21.3; ADAM17 confirm: 11.5

What do the screens show for `CC(C)[C@H](NC(=O)CC1CCCC1)C(=O)N1CCC[C@H]1C(=O)NCCc1ccccc1Cl`?
proKLK7 act: inactive; ADAM17 inh: inactive; PLC-gamma1 inh: inactive; PLC-beta3 inh: inactive; ADAM10 inh: inactive
